# Test results from the OligoGym collection.
# Target: TRPC4
# Assay: pooled miR-30 sensor sort-seq; sequence = guide strand
# Conditions: shRNA
# Note: reference of the scale not given here.
row,Sequence,sensor-assay potency score (higher = more potent)
1,TTGACGAGCAACTTCTTCTGAA,0.0812
2,TTGAGTAGAACAACCAGAGAGA,-0.452
3,TATACTAGAGTCCTCTTCTTTT,-1.18
4,TTGAATGGACACACTCTCTTTC,-0.228
5,TTCTCTGGAACTTCTCGTCTGA,-0.126
6,TAGATGTTGAGTCTGGAGCGTG,-0.516
7,TTTGGTATTATAGGAACCGTGT,-0.294
8,TTCTTTTGCATGTTTCTCCTTT,0.299
9,TAACACACATTGTTCACTGAGA,-0.436
10,TATGAGACTATTGTCATCTCGG,0.182
11,TATTGTTCCAAAACTTTCTGGC,0.627
12,TATTTCTCTCAAGTGGTCCTGC,0.27

# Target: TRPM3
# Assay: as above
# Conditions: shRNA
row,Sequence,sensor-assay potency score (higher = more potent)
1,TAAAATGCTCTTTCTATCCAGG,-0.366
2,TTGTTCTTGAACTCCAAGCTGA,-0.171
3,TATTTTACCATCCTCTCGGGTC,-0.479
4,TTGTCTTCGAAGTTTCACCTCT,0.148
5,TTTCTTGAGCTCATCATCGGTT,0.21
6,TTTGTCTTTCATATTGACCGAA,-0.0309
